hgDAF12 agonist = hgDAF-12 agonism, primary luciferase screen; HEK293 GAL4-hgDAF12 UAS-luciferase reporter, agonist luminescence; normalized to butyrate control; AID 687014; activation, % at 6.8 µM; 1.8% of 370,000 active;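 active means activation above a cutoff set at the mean of all screened compounds plus 3 SD, cut at about 10% in these data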
ssDAF12 agonist = S. stercoralis DAF-12 activation, primary screen; AID 652126; 1% of 370,000 active; HEK293 ssDAF-12/GRIP1 lit1-tk-luc reporter, luminescence; % of 3 µM dafachronic acid response; activation, % at 6.8 µM;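 active means activation above the mean over all tested compounds plus 3 SD, cut at about 0.9% in these data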
DAX1 inh-1 = blocks DAX1 repression of SF-1 activated StAR promoter; HEK293T StAR-luciferase reporter, SF-1/DAX-1 repression relief; inhibition, % at 6.8 µM; 1.1% of 370,000 active; AID 652010;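 active means inhibition above the mean over all tested compounds plus 3 SD, cut at about 3.6% in these data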;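 further: higher inhibition means more luminescence from relief of DAX-1 repression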
hcDAF-12 act = activators of H. contortus DAF-12 nuclear receptor | HEK293 hcDAF-12 lit1-tk-luc reporter, luminescence; 0% DMSO, 100% Δ7-dafachronic acid | activation, % at 6.8 µM | 1.4% of 370,000 active | AID 652067;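 active means activation above the mean of all tested compounds plus 3 SD, cut at about 5.5% in these data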
DAX1 inh-2 = NR0B1 (DAX1) inhibition | HEK293 Gal4-DAX1 luciferase reporter, luminescence | AID 504766 | 0.99% of 340,000 active | P51843 | inhibition, % at 6.75 µM;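 active means inhibition above the mean over all tested compounds plus 3 SD, cut at about 4.2% in these data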;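 further: inhibition shows as a rise in luminescence from relieved DAX1 repression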
Target sequence (P51843 207-470 limits assumed): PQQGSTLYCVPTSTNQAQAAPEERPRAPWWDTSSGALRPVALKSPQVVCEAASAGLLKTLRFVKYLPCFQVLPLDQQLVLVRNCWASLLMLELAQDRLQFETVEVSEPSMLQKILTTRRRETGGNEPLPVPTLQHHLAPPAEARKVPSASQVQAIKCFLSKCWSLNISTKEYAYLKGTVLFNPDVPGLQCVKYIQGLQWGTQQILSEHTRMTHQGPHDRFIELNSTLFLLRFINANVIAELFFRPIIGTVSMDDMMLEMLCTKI
Large screens that a line does not name were inactive. A selection: hits, their analogues and other compounds. The true share with any hit is near 4.1%.

Cc1ccc(Cl)cc1N1CCN(C(=O)Cc2c(C(=O)O)[nH]c3ccc(Cl)cc23)CC1	none
CCC(=O)NCCc1nc2cc(NC(=O)c3cccs3)ccc2n1C	DAX1 inh-1 3.6
O=c1c(C=NCCCn2ccnc2)c(-c2ccccc2)[nH]n1-c1nc2ccccc2s1	DAX1 inh-1 4.3
COC(=O)c1sc2nc(CSc3nc4ccc(C)cc4[nH]3)[nH]c(=O)c2c1C	hcDAF-12 act 6.1
CCc1c(C)nc(SCC(=O)NNC(=O)c2ccco2)[nH]c1=O	hcDAF-12 act 6.0
CCc1ccc(NC(=O)c2ccccc2NC(=O)C2CCCO2)cc1 (stereo unspecified)	hgDAF12 agonist 12.9
CS(=O)(=O)c1nsc2nc(=O)c(/C=C3\C=Nc4ccccc43)c(N)n12	ssDAF12 agonist 1.0
O=C(CSc1nc2ccccc2nc1N1CCCCC1)N1CCN(S(=O)(=O)c2ccccc2)CC1	none (no result: DAX1 inh-2)
O=C(O)c1ccc(N/N=C/C=C/c2ccccc2[N+](=O)[O-])cc1	hgDAF12 agonist 12, ssDAF12 agonist 3.6
CN(C)S(=O)(=O)c1ccc(N2CCCC2)c(C(=O)Nc2nc3ccccc3s2)c1	ssDAF12 agonist 1.9
Nc1nc(N)c(N=O)c(OCC2CCCCC2)n1	hgDAF12 agonist 12
O=C(O)c1cc(-c2ccc(N3CCOCC3)cc2)nn1-c1ccccc1Cl	none
CSc1nc(N)n2nccc2n1	hcDAF-12 act 6.2 (no result: DAX1 inh-2)
O=C(c1ccccn1)C1CCCN(Cc2nc(Cc3cccc(F)c3)no2)C1 (stereo unspecified)	DAX1 inh-2 4.4
CCOC(=O)N/N=C/c1ccc(F)cc1F	ssDAF12 agonist 1.0
COCC1CN(CCc2ccc(F)cc2)S(=O)(=O)c2c(F)cccc2O1 (stereo unspecified)	none (no result: DAX1 inh-2)
Fc1ccccc1CSc1nc2ccccc2[nH]1	hgDAF12 agonist 12
Cc1ccc(Cc2cnc(N3C(=N)SC(c4ccccc4)C3=O)s2)cc1 (stereo unspecified)	none
O=S(=O)(Nc1ccc(O)c2ccccc12)c1cccs1	hcDAF-12 act 6.7
Clc1ccc2c(c1)[C@H]1OCC[C@H]1[C@@H](c1ccco1)N2	none
O=C(NC(=S)Nc1ccccc1Br)C1CCC1	none
CN(C)CCCNC(=O)C[C@H]1C[C@H](C(=O)N2CCOCC2)[C@@]2(CCC3CCCC3)c3[nH]c4cc(-c5ccco5)ccc4c3CCN2C1=O	none
c1ccc(-c2cnc(-c3ccccn3)nn2)cc1	hgDAF12 agonist 11
COc1ccc(/C=C/C(=O)Nc2cc(C)on2)cc1	none
COc1ccc(-c2noc(CCC(=O)N3CCN(c4cccc(OC)c4)CC3)n2)cc1	none
COc1ccc(CN(CCN2CCOCC2)C(=O)c2ccccc2C)cc1OC	none (no result: DAX1 inh-2)
CCOC(=O)c1ccc(NC(=O)CSc2nnc(-c3cc(-c4ccccc4)n[nH]3)n2N)cc1	none (no result: DAX1 inh-2)
Cc1ccc(S(=O)(=O)N(C)C)cc1NC(=O)c1ccc2ccccc2n1	ssDAF12 agonist 1.1
O=C(NC(=S)Nc1ccccc1N1CCCC1)c1cccs1	hcDAF-12 act 5.7
COc1ccc(Cn2c(-c3ccccc3)nc3c(c(=O)c4ccccc4n3C)c2=O)cc1	none
O=C(Nc1ccccn1)C12CC3CC(CC(C3)C1)C2	none
O=C(Nc1ccc2c(c1)CN(C(=O)Nc1ccc(F)cc1)CC2)c1ccccn1	none
COc1ccc(CC2(CO)CCN(Cc3cnn(-c4ccccc4OC)c3)CC2)cc1	DAX1 inh-2 5.8
COc1cc(C2NC(=O)CCC2[N+](=O)[O-])c(OC)cc1Br (stereo unspecified)	ssDAF12 agonist 0.9
Clc1ccc2nc(-c3ccccn3)c(Nc3ccc4c(c3)OCO4)n2c1	hgDAF12 agonist 13
CC12CC3(C)CC(C)(C1)CC(C(N)=O)(C2)C3	DAX1 inh-2 5.8
Cc1ccc(C(=O)/C=C/Nc2cccc([N+](=O)[O-])c2)o1	hgDAF12 agonist 11, hcDAF-12 act 5.8
Cc1ccc2nc(SC(C)C(=O)N3CCCCC3)[nH]c2c1 (stereo unspecified)	ssDAF12 agonist 1.8
C=C(C)CNC(=O)CCc1nnc(Cc2cccc(C(F)(F)F)c2)o1	ssDAF12 agonist 1.0
CCN=C1NC(c2ccccc2C(F)(F)F)C(C(=O)OC)=C(C)N1Cc1ccc(C(F)(F)F)cc1 (stereo unspecified)	none (no result: DAX1 inh-2)
CCOc1ccc(-c2noc(-c3csc([C@@H]4C[C@H](O)[C@@H](CO)O4)n3)n2)cc1	none (no result: DAX1 inh-2)
COc1ccc(-c2cc(C(=O)N/N=C/C(C)=C\c3ccco3)[nH]n2)cc1	none (no result: DAX1 inh-2)
O=C(CCn1nnc2ccccc21)N1CCN(c2ccc(F)cc2)CC1	none (no result: DAX1 inh-2)
COc1ccc(N2C(=O)c3n[nH]c(C)c3C2c2cccc(C(F)(F)F)c2)cc1 (stereo unspecified)	none (no result: DAX1 inh-2)
O=C1Nc2ccc(Br)cc2/C1=C/C(=O)c1ccc2c(c1)OCO2	none
Cc1n[nH]c(=S)n1/N=C/c1ccc(OCc2ccc(Cl)cc2)cc1	hgDAF12 agonist 13
COc1ccc(CN2C(NC(=O)OCc3ccccc3)=NC3=CC(C)(C)n4c(=O)n(-c5ccccc5)c(=O)n4C32)c(OC)c1 (stereo unspecified)	none (no result: DAX1 inh-2)
COC(=O)C1CN(Cc2cn(Cc3ccccc3)nn2)CCS(=O)(=O)N1Cc1ccccc1 (stereo unspecified)	none (no result: DAX1 inh-2)
C#CCN(C[C@H]1[C@H](OC(=O)Nc2c(C)noc2C)[C@H](OC(=O)Nc2c(C)noc2C)CN(C(=O)OC(C)C)N1C(=O)OC(C)C)S(=O)(=O)c1ccc(C)cc1	none (no result: DAX1 inh-2)
Cc1ccc(S(=O)(=O)NCC(=O)OCC(=O)Nc2ccc(C)c(S(=O)(=O)N3CCOCC3)c2)cc1	none
CC[C@]12c3[nH]c4ccc(Cl)cc4c3CCN1C(=O)[C@@H](CC(=O)NC/C=C(\C)CCC=C(C)C)C[C@@H]2C(=O)N1CCN(C(=O)c2ccco2)CC1	ssDAF12 agonist 2.1
O=C(NCCCc1ccccc1)[C@H](Cc1c[nH]c2ccccc12)NC1(C(=O)NCCc2c[nH]c3ccccc23)CCOCC1	none (no result: DAX1 inh-1, DAX1 inh-2)
O=C(NNC(=S)NC(=O)c1sc2ccccc2c1Cl)c1ccc(Cl)cc1	ssDAF12 agonist 1.2
Cc1nc(N2CCN(C(=O)C3CC3)CC2)c2c3c(sc2n1)CC(C)CC3 (stereo unspecified)	none (no result: DAX1 inh-1, DAX1 inh-2)
FC(F)(F)c1ccc(Cn2ccc3ccc(-c4ccc5ccn(Cc6ccccc6)c5c4)cc32)cc1	none (no result: DAX1 inh-2)
O=C(O)c1ccccc1C(=O)c1ccc(N2CCOCC2)c([N+](=O)[O-])c1	ssDAF12 agonist 1.1
C/C(=N\NC(=S)NC(C)C)c1ccc(Cl)c([N+](=O)[O-])c1	DAX1 inh-2 4.6
O=c1ccnc2n1COCS2	DAX1 inh-2 6.1
Cc1cccc(CN2CCc3c([nH]c4ccccc34)C2CC(C)C)n1 (stereo unspecified)	DAX1 inh-2 4.7
O=C(Cn1c(=O)c(=O)n(Cc2ccccc2)c2ccc(Cl)cc21)NCC1CCCO1 (stereo unspecified)	DAX1 inh-2 4.6
Cn1cccc1C(=O)NCCc1ccccc1	hgDAF12 agonist 13
Cc1ccc2nc(-c3cccc(Br)c3)c(Cc3cccc(Cl)c3)n2c1	DAX1 inh-1 7.3 (no result: DAX1 inh-2)
CCOC(=O)C1CCCN(S(=O)(=O)c2cc3c(cc2Br)CCN3C(=O)CC)C1 (stereo unspecified)	none (no result: DAX1 inh-2)
Cc1ccc(-n2c(Cc3cccs3)nnc2SCC(=O)Nc2ccc(OCc3ccccc3)cc2)cc1	none (no result: DAX1 inh-2)
O=C(O)C1C2C=CC(C2)C1C(=O)N1CCc2ccccc21 (stereo unspecified)	hcDAF-12 act 5.6
O=C(Cc1nnc(NC(=O)c2ccccc2)s1)N/N=C/c1cccc(O)c1	none

Bioassay records (PubChem)
